According to ChEMBL document CHEMBL1961873, “Compounds: GSK PKIS; Assays: Nanosyn kinase panel” (2012):
“And” between values parts separate entries of the source, which are not always exact repeats. Equal entries are not always repeated.

Columns and labels:
[1] = target: T1, Serine/threonine-protein kinase TBK1 (Homo sapiens) (UniProt Q9UHD2); settings: at 1 µM;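 also: values are mean inhibition of TBK1, screened as part of the GSK published kinase inhibitor set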
T1 sequence (whole entry): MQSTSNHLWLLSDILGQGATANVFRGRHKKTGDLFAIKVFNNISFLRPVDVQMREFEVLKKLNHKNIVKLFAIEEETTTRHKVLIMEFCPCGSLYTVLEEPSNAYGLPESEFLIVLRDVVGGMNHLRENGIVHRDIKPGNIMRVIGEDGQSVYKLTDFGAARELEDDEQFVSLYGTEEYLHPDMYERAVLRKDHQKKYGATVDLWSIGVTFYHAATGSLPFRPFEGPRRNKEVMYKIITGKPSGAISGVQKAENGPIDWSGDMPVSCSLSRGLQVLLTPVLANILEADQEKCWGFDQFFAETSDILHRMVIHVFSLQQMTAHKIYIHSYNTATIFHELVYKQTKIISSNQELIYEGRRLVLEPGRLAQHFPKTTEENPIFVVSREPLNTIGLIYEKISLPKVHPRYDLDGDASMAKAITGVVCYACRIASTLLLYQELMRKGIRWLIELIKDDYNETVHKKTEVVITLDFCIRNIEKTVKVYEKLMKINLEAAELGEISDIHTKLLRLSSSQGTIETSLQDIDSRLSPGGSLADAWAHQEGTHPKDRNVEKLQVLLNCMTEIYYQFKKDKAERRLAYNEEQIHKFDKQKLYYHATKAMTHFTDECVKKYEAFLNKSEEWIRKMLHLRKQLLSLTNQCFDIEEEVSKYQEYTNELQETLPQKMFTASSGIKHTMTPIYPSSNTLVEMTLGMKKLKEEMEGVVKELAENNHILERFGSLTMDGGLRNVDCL

[2] = target: T2, Testis-specific serine/threonine-protein kinase 1 (Homo sapiens) (UniProt Q9BXA7); settings: at 0.1 µM
T2 sequence (whole entry): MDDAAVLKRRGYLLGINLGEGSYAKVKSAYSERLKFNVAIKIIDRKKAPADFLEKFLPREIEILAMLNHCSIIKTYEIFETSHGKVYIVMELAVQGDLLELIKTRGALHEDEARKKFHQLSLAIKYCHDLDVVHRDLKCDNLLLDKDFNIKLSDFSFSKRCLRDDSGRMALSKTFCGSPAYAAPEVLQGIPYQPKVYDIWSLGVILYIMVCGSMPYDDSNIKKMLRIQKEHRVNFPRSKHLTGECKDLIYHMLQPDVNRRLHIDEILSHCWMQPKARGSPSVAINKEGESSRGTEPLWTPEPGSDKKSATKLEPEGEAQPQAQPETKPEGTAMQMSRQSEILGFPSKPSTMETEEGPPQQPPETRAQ

[3] = target: T2, Testis-specific serine/threonine-protein kinase 1 (Homo sapiens); settings: at 1 µM
[4] = target: T3, Testis-specific serine/threonine-protein kinase 2 (Homo sapiens) (UniProt Q96PF2); settings: at 0.1 µM
T3 sequence (whole entry): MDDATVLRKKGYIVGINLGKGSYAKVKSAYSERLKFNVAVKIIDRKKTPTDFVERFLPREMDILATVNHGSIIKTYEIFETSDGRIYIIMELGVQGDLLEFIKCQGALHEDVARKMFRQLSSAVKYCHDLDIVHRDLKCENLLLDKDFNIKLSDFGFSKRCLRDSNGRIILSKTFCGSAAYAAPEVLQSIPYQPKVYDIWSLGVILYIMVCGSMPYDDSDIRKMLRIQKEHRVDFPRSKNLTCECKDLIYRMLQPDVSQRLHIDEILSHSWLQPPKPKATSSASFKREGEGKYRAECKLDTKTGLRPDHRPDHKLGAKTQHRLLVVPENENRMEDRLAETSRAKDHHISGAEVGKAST

[5] = target: T3, Testis-specific serine/threonine-protein kinase 2 (Homo sapiens); settings: at 1 µM
[6] = target: Casein kinase I isoform alpha (Homo sapiens) (UniProt P48729); settings: at 0.1 µM
[7] = target: Casein kinase I isoform alpha (Homo sapiens) (UniProt P48729); settings: at 1 µM
[8] = target: Casein kinase I isoform gamma-1 (Homo sapiens) (UniProt Q9HCP0); settings: at 0.1 µM
[9] = target: Casein kinase I isoform gamma-1 (Homo sapiens) (UniProt Q9HCP0); settings: at 1 µM
[10] = target: Casein kinase I isoform gamma-2 (Homo sapiens) (UniProt P78368); settings: at 0.1 µM
[11] = target: Casein kinase I isoform gamma-2 (Homo sapiens) (UniProt P78368); settings: at 1 µM
[12] = target: Casein kinase I isoform gamma-3 (Homo sapiens) (UniProt Q9Y6M4); settings: at 0.1 µM
[13] = target: Casein kinase I isoform gamma-3 (Homo sapiens) (UniProt Q9Y6M4); settings: at 1 µM
[14] = target: Cyclin-dependent kinase 1 (Homo sapiens) (UniProt P06493); settings: at 0.1 µM
[15] = target: Cyclin-dependent kinase 1 (Homo sapiens) (UniProt P06493); settings: at 1 µM
[16] = target: Cyclin-dependent kinase 2 (Homo sapiens) (UniProt P24941); settings: at 0.1 µM
[17] = target: Cyclin-dependent kinase 2 (Homo sapiens) (UniProt P24941); settings: at 1 µM
[18] = target: Cyclin-dependent kinase 2 (Homo sapiens) (UniProt P24941); settings: at 0.1 µM; remark: listed apart in the source
[19] = target: Cyclin-dependent kinase 2 (Homo sapiens) (UniProt P24941); settings: at 1 µM; remark: listed apart in the source
[20] = target: CDK3/Cyclin E (Homo sapiens) (UniProt P24864+Q00526); settings: at 0.1 µM;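 also: reported percentages are mean inhibition values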
Chain of CDK3/Cyclin E (Homo sapiens) (P24864 whole entry, looked up): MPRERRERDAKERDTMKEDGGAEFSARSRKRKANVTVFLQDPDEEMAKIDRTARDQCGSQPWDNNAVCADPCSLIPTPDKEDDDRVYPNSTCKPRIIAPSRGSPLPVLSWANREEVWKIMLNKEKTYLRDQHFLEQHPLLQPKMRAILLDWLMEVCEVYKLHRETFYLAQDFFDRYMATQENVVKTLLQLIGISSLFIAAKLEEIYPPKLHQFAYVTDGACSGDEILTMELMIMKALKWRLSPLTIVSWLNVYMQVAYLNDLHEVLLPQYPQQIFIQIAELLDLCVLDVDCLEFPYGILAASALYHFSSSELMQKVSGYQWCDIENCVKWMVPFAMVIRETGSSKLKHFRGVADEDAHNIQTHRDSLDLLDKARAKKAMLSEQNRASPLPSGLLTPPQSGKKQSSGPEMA
Chain of CDK3/Cyclin E (Homo sapiens) (Q00526 whole entry, looked up): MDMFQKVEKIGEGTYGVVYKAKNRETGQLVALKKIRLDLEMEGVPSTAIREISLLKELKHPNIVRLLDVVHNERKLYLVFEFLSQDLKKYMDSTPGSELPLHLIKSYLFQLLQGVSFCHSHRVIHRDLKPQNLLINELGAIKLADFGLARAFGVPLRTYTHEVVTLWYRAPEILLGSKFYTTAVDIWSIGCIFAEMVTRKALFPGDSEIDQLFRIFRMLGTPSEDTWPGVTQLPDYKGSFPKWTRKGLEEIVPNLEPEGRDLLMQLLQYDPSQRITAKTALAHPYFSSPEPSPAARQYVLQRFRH

Chain of Casein kinase I isoform gamma-1 (Homo sapiens) (Q9HCP0 whole entry, looked up, canonical isoform): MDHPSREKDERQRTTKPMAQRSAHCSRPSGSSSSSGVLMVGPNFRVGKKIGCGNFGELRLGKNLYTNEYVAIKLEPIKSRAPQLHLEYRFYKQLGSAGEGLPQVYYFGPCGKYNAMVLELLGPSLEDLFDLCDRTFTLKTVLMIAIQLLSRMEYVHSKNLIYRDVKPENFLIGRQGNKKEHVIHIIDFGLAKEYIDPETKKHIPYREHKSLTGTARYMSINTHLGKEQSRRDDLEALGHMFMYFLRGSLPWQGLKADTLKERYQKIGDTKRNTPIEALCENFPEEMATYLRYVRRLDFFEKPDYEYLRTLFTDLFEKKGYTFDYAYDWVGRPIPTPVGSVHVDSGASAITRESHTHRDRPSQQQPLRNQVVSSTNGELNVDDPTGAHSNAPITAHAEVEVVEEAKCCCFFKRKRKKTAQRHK
Chain of Casein kinase I isoform gamma-2 (Homo sapiens) (P78368 whole entry, looked up, canonical isoform): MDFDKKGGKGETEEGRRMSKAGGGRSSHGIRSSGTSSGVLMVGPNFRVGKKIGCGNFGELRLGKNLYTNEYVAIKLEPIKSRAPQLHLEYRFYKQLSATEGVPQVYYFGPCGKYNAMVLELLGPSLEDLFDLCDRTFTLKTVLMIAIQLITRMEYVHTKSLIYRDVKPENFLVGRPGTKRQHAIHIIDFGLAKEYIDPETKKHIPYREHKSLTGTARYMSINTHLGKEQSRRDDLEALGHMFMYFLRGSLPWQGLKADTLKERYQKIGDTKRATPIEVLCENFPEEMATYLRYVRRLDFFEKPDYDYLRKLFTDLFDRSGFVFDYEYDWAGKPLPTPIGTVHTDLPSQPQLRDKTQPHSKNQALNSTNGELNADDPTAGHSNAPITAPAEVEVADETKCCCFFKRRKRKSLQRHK
Chain of Casein kinase I isoform gamma-3 (Homo sapiens) (Q9Y6M4 whole entry, looked up, canonical isoform): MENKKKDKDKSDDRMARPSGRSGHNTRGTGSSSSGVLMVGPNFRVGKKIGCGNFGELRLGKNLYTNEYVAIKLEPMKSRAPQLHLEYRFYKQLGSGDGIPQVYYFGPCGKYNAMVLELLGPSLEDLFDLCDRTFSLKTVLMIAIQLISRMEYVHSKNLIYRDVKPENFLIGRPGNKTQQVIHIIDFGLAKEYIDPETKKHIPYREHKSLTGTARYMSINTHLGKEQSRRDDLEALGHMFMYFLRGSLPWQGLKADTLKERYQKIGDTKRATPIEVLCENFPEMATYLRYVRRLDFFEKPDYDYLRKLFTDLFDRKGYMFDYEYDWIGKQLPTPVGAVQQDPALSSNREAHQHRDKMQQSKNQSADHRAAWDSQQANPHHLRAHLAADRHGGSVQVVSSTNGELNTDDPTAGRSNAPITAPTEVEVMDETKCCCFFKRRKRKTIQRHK
Chain of Cyclin-dependent kinase 1 (Homo sapiens) (P06493 whole entry, looked up): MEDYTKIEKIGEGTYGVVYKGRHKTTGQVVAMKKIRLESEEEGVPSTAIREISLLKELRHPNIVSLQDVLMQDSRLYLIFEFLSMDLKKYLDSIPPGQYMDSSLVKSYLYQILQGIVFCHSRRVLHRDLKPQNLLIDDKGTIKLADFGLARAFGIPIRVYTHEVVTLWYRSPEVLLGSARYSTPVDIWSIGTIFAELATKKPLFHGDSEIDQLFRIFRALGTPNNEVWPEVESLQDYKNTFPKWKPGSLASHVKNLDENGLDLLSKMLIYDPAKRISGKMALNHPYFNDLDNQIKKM
Chain of Casein kinase I isoform alpha (Homo sapiens) (P48729 2-337 limits assumed): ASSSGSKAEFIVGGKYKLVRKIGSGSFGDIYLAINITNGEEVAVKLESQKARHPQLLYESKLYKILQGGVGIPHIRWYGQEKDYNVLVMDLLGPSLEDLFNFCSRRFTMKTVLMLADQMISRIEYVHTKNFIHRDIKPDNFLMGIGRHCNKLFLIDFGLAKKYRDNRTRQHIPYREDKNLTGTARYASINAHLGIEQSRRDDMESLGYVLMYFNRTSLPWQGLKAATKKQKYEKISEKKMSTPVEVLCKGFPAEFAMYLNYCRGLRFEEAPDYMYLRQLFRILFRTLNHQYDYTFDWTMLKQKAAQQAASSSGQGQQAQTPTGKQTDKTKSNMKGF

Structure (SMILES) | inhibition [1] | inhibition [2] | inhibition [3] | inhibition [4] | inhibition [5] | inhibition [6] | inhibition [7] | inhibition [8] | inhibition [9] | inhibition [10] | inhibition [11] | inhibition [12] | inhibition [13] | inhibition [14] | inhibition [15] | inhibition [16] | inhibition [17] | inhibition [18] | inhibition [19] | inhibition [20]
CN(C)CCNC(=O)Nc1ccc(N(C)c2ccnc(Nc3ccc(CS(C)(=O)=O)cc3)n2)cc1 | 5.74% | 2.28% | 5.73% | 0.57% | -1.45% | 2.02% | 5.94% | 3.74% | 4.96% | 4.73% | 4.71% | 2.93% | 4.26% | 0.42% | 2.58% | 1.03% | 0.46% | 3.93% | 5.24% | 1.45%
NS(=O)(=O)c1ccc(N/N=C2\C(=O)Nc3cccc(CCc4ccncc4)c32)cc1 | 4.17% | 2.49% | 1.9% | 0.54% | 1.32% | 1.84% | -0.19% | 0.44% | 0.85% | 0.15% | 0.54% | 0.32% | 0.29% | 9.4% | 21.9% | 51.4% | 71.6% | 53.5% | 67.7% | 32.4%
CS(=O)(=O)CCNCc1ccc(-c2ccc3ncnc(Nc4ccc(OCc5cccc(C(F)(F)F)c5)cc4)c3c2)o1 | 6.44% | 5.83% | 4.35% | 2.31% | 2.41% | 5.05% | 6.4% | 3.46% | 4.57% | 3.14% | 3.89% | 3.14% | 2.45% | 1.34% | 0.34% | 2.27% | 1.87% | 2.01% | 3.44% | -1.58%
Cc1ccc(-c2cc3c(NC(=O)C4CC4)ncnc3o2)cc1 | 10.1% | 3.8% | 4.18% | 1.75% | 0.28% | 4.85% | 5.25% | 3.74% | 4.78% | 2.32% | 5.03% | 2.01% | 3.1% | 0.77% | 3.16% | 1.63% | 0.2% | 4.69% | 6.42% | 1.4%
CCn1c(-c2nonc2N)nc2cncc(C(=O)NCCNC)c21 | 9.32% | 7.08% | 32.1% | 2.36% | 1.74% | 4.37% | 4.77% | 4.39% | 5.89% | 3.81% | 5.17% | 3.69% | 3.84% | 0.45% | 0.67% | 0.58% | 3.6% | 2.89% | 5.11% | -2.24%
CS(=O)(=O)Nc1ccc(-c2ccc3c(NC(=O)C4CC4)n[nH]c3c2)cc1 | 7.65% | 2.9% | 2.78% | 0.58% | -0.76% | -2.5% | 3.8% | 2.55% | 4.34% | 1.91% | 4.11% | 4.47% | 2.66% | 0.29% | 3.65% | 2.2% | 6.28% | 2.71% | 5.01% | 0.71%
COc1ccc(Nc2ncc(-c3ccccc3)o2)cc1OC | 10.7% | 0.54% | 1.75% | 0.12% | 0.02% | 3.39% | 6.61% | 0.83% | 3.24% | 0.28% | 4.12% | -0.65% | 3.3% | 8.02% | 29.9% | 8.91% | 31.6% | 7.2% | 27.6% | 6.29%
Nc1nonc1-c1nc2cnccc2n1C1CC1 | 15.3% and 9% | 3.32% and 4.38% | 14.5% and 17.5% | 1.12% and 1.1% | -1.21% and 1.4% | 6.95% and 4.09% | 6.23% and 9.54% | 3.2% and -1.18% | 3.96% and -0.27% | 1.76% and -1.82% | 3.78% and -0.61% | 3.26% and -1.06% | 2.82% and 0.84% | 1.19% and -3.89% | 8.14% and 3.98% | 5% and 1.12% | 28% and 29.5% | 5.56% and 1.64% | 23.7% and 19.1% | 3.57% and 1.86%
COC(=O)Nc1nc2ccc(Oc3ccc(NC(=O)Nc4cc(C(F)(F)F)ccc4F)cc3)cc2s1 | -0.01% | 0.44% | 1.02% | -1.47% | 0.19% | -1.12% | 3.01% | -0.2% | -0.02% | -0.36% | -0.08% | -1.45% | 0.18% | 0.44% | 3.26% | 1.75% | 3.03% | 1.36% | 2.74% | 0.88%
N#Cc1ccc2c(-c3ccnc(NC4CC4)n3)c(-c3ccc(F)cc3)nn2c1 | 0.07% | 1.44% | -1.14% | 1.07% | -0.63% | 3.72% | 30.1% | 1.85% | 4.03% | 2% | 3.98% | 2.06% | 5.03% | 0.15% | -0.22% | 1.26% | 0.36% | 1% | 0.3% | -0.85%
Cc1cc(O)cc(C)c1/C=C/c1cncc(C(=O)OC(C)(C)C)c1 | 2.33% | 2.62% | 1.67% | 1.48% | 1.69% | 1.27% | 3.48% | 2.21% | 2.97% | 1.74% | 3.13% | 2.26% | 3.16% | 0.41% | 3.26% | 1.03% | 0.25% | 2.66% | 6.74% | 0.28%
COc1ccc2ncn(-c3cc(O[C@H](C)c4ccccc4C(F)(F)F)c(C(N)=O)s3)c2c1 | -0.87% | 1.48% | 1.53% | -0.29% | 0.97% | 0.31% | 2.23% | -1.06% | -0.1% | -0.92% | -0.54% | -1.87% | 0.68% | 0.65% | 3.45% | 1.04% | 0.96% | -0.81% | 1.48% | 1.1%
FC(F)(F)CNc1nccc(-c2cnn3ncccc23)n1 | 0.21% | 3.33% | 2.64% | -0.54% | -0.28% | 3.2% | 23.5% | 2.54% | 6.11% | 3.35% | 14.1% | 3.44% | 10.6% | 4.59% | 29.1% | 1.79% | 14.1% | 4.11% | 16.4% | 1.36%
